37 molecules from PubChem BioAssay (NCATS) can be followed below.

Inconclusive results are not listed. A call without a number means that no potency is given here. Active and inactive are the calls of the source. Calls come from the whole dose curve.

The assay can be described thus: Primary qHTS for Huh7 cytotoxicity: counterscreen for inhibitors of MERS-S pseudotyped particle cell entry (AID 1479147). As to conditions: cell viability read-out; series mostly up to 57.1 µM.
As to `CC(N)C12CC3CC(CC(C3)C1)C2` (configuration not stated), the Potency entry was “inactive”. As for `COc1cc2nc(N(C)CCCNC(=O)C3CCCO3)nc(N)c2cc1OC` (configuration not stated), the Potency entry was “inactive”. Turning to `CC(=O)O[C@]1(C(C)=O)CC[C@H]2[C@@H]3C=C(Cl)C4=CC(=O)[C@@H]5C[C@@H]5[C@]4(C)[C@H]3CC[C@@]21C`, the Potency result was “inactive”. The value for `OC(CCN1CCCC1)(c1ccccc1)C1CCCCC1` (configuration not stated) was “inactive”; that for `O=C1CCc2cc(OCCCCc3nnnn3C3CCCCC3)ccc2N1` was “inactive”.

In the case of `Cc1ccccc1C(=O)Nc1ccc(C(=O)N2CCCC(O)c3cc(Cl)ccc32)c(C)c1` (configuration not stated), the Potency entry was “inactive”. In the case of `Cc1ccccc1C(OCCN(C)C)c1ccccc1` (configuration not stated), the Potency entry was “inactive”. As to `Oc1cc(Cl)ccc1Oc1ccc(Cl)cc1Cl`, the Potency result was “inactive”.

As to `COc1ccc(OC)c(C(O)CNC(=O)CN)c1` (configuration not stated), the Potency entry is “inactive”.

On to `CO[C@@]12[C@H](COC(N)=O)C3=C(C(=O)C(C)=C(N)C3=O)N1C[C@@H]1N[C@@H]12`, for which the Potency entry is “inactive”. With `Cc1nc2n(c(=O)c1CCN1CCC(c3noc4cc(F)ccc34)CC1)CCCC2`, the Potency entry is “inactive”. Consider `COC(=O)C1=C(C)NC(C)=C(C(=O)OCCN(C)Cc2ccccc2)C1c1cccc([N+](=O)[O-])c1` (configuration not stated), for which the Potency entry was “inactive”. The value for `CN(C)CC/C=C1\c2ccccc2COc2ccccc21` was “inactive”. Take `OCCOCCN1CCN(C(c2ccccc2)c2ccc(Cl)cc2)CC1` (configuration not stated): the Potency entry was “inactive”.

Regarding `CN1CCN(C2=Nc3ccccc3Oc3ccc(Cl)cc32)CC1`, the Potency result is “inactive”.

Regarding `Nc1ncn([C@@H]2O[C@H](CO)[C@@H](O)[C@H]2O)c(=O)n1`, the Potency entry was “inactive”. For the molecule `CC[C@H](C)C(=O)O[C@H]1C[C@@H](C)C=C2C=C[C@H](C)[C@H](CC[C@@H]3C[C@@H](O)CC(=O)O3)[C@H]21`, the Potency result is “inactive”. In the case of `CC/C(=C(\c1ccccc1)c1ccc(OCCN(C)C)cc1)c1ccccc1`, the Potency entry was “inactive”. In the case of `CN1CCN(C(c2ccccc2)c2ccccc2)CC1`, the Potency entry was “inactive”.

On to `Fc1ccc([C@@H]2CCNC[C@H]2COc2ccc3c(c2)OCO3)cc1`, for which the Potency result was “inactive”. In the case of `C[C@@H](O[C@H]1OCCN(Cc2n[nH]c(=O)[nH]2)[C@H]1c1ccc(F)cc1)c1cc(C(F)(F)F)cc(C(F)(F)F)c1`, the Potency result was “inactive”. On to `C=C[C@H]1CN2CC[C@H]1C[C@@H]2[C@@H](O)c1ccnc2ccc(OC)cc12`, for which the Potency entry is “inactive”. Then `CC(C)NC[C@@H](O)COc1ccc(CC(N)=O)cc1`, with “inactive”. Then `C[C@H]1c2cccc(O)c2C(O)=C2C(=O)[C@]3(O)C(O)=C(C(N)=O)C(=O)[C@@H](N(C)C)[C@@H]3[C@@H](O)[C@@H]21`, with “inactive”; and `O=C1Nc2ccc(Cl)cc2[C@@](C#CC2CC2)(C(F)(F)F)O1`, with “inactive”.

As to `CCCN(CCc1cccs1)[C@H]1CCc2c(O)cccc2C1`, the Potency result is “inactive”. Take `CN(C/C=C/C#CC(C)(C)C)Cc1cccc2ccccc12`: the Potency result was “inactive”.

Regarding `Cc1ccc(O)c([C@H](CCN(C(C)C)C(C)C)c2ccccc2)c1`, the Potency result is “inactive”. For the molecule `C#C[C@]1(O)CC[C@H]2[C@@H]3CCC4=Cc5oncc5C[C@]4(C)[C@H]3CC[C@@]21C`, the Potency entry is “inactive”. As to `CC(CN(C)C)CN1c2ccccc2CCc2ccccc21` (configuration not stated), the Potency entry is “inactive”. `CCCCc1oc2ccccc2c1C(=O)c1cc(I)c(OCCN(CC)CC)c(I)c1`: the Potency result is “inactive”. `COc1ccc2nc(S(=O)Cc3ncc(C)c(OC)c3C)[nH]c2c1` (configuration not stated): the Potency result is “inactive”.

For the molecule `CCN(CC)CCOC(=O)C1(C2CCCCC2)CCCCC1`, the Potency entry is “inactive”. Then `COc1cc2c(cc1OC)C(=O)C(CC1CCN(Cc3ccccc3)CC1)C2` (configuration not stated), with “inactive”. For `OCCN(CCO)c1nc(N2CCCCC2)c2nc(N(CCO)CCO)nc(N3CCCCC3)c2n1`, the Potency entry is “inactive”. Regarding `CCc1ccc(CCOc2ccc(CC3SC(=O)NC3=O)cc2)nc1` (configuration not stated), the Potency result was “inactive”.

For `C#Cc1cccc(Nc2ncnc3cc(OCCOC)c(OCCOC)cc23)c1`, the Potency entry was “inactive”.
